# The list is not random: actives were taken first. Their share in the collection is about 12%.
# Marburg entry inh = inhibitors of Marburg virus binding or cell entry; Marburg virus pseudotyped entry inhibition, cell reporter; Potency, µM (series often up to 37.8 µM), inactives show at the highest dose activity change, negative = inhibition, hits mostly inhibitors; hit rate 1.8% among 300,000; AID 540276; calls by dose curve; tested in HEK293 cells; note: potency is the fitted concentration of half-maximal effect; % is set by controls: 0 for no effect and ±100 for the full control effect
# LASV entry inh = inhibitors of Lassa virus binding or cell entry | Lassa virus pseudotype entry inhibition, cell reporter | hit rate 1.2% among 300,000 | Potency, µM (titrated, usually from 37.9 µM), inactives show at the top dose activity change, negative = inhibition, actives largely listed as inhibitors | AID 540256; calls by dose curve; tested in HEK293 cells; note: potency is the fitted concentration of half-maximal effect; % is set by controls: 0 for no effect and ±100 for the full control effect; nearly all actives have a fitted effect of over 50% in size
# Shiga inhibitor = Shiga toxin inhibition. inhibition, % at 38.7 µM. hit rate 9.2% among 290,000. Vero cells, Shiga toxin protein synthesis inhibition reporter; in the data active = inhibition mostly above about 28%, no sharp cut-off; inactive = mostly below about 43%; note: 0% is about no effect
# CHX counter = counter-screen for Shiga toxin inhibitors: cycloheximide protein synthesis inhibition; hit rate 12% among 300,000; max response, %; cell reporter, cycloheximide protein synthesis inhibition counterscreen; in the data active = max response mostly above about 13%, no sharp cut-off; inactive = mostly below about 14%; note: read at 38.3 µM for the half of the compounds with a filed dose; 0% is about no effect
# * hit, by the source's call; i = inactive; ? = inconclusive; nt = not tested or not shown; + = active, no number; ! = repeats disagree; [ ] = dose if it differs, or a comment.
SMILES,Marburg entry inh,LASV entry inh,Shiga inhibitor,CHX counter
c1ccc2c(c1)OCCc1c-2[nH]c2ccccc12,1%[46.1 µM],?,21,14*
Cc1ccnc(NC(=O)c2ccc3c(c2)OCO3)c1,?,?,66*,25*
Cc1ccccc1NC(=O)c1ccccc1NC(=O)CCC(=O)O,?,-3%,-3,1
COc1cc(/C=C2\SC(=Nc3ccc(O)cc3)NC2=O)cc(OC)c1OC,?,?,-4,5
O=C(Nc1ccccc1)c1ccccc1NS(=O)(=O)c1ccc(Cl)s1,20µM*,?,-2,8
Cc1ccc(Cl)cc1N1CCN(C(=O)c2cnn(C)c2C2CCN(C(=O)OC(C)(C)C)CC2)CC1,nt,-22%[46.1 µM],nt,nt
N#C/C(=C\c1c(N2CCN(c3ccccc3)CC2)nc2ccccn2c1=O)S(=O)(=O)c1ccccc1,27%[46.1 µM],11%[46.1 µM],-9,-4
C=CCn1c(O)c(C(CC)=Nc2ccc3c(c2)CCC3)c(=O)[nH]c1=O,9%,0.89µM*,28,8
CCOC(=O)c1ccc(-c2ccc(/C=N/NC(=O)CN(c3ccccc3Br)S(C)(=O)=O)o2)cc1,?,14%,56*,36*
O=C(NCC(=O)N1CCCC1)c1ccc(Br)cc1,22%[46.1 µM],nt,83,10
Cc1cc(C)nc(SCc2csc(-c3ccccc3)n2)n1,?,-28%,85*,61*
CCOc1ccc(-n2c(=O)c3sc4ccccc4c3n(Cc3ccc(F)cc3)c2=O)cc1,12%[46.1 µM],-24%[46.1 µM],nt,nt
Cn1cnc2cc(NC(=O)c3ccco3)ccc21,-2%,13%,79*,25*
Cc1c(N=C2SCC(=O)N2/N=C\c2ccc(Br)cc2)c(=O)n(-c2ccccc2)n1C,?,-2%,5,1
COc1ccccc1/C=C/C(=O)Nc1cccc(C(C)=O)c1,?,-9%,65*,45*
CCc1ccc(NC(=O)c2ccc3ncsc3c2)cc1,nt,nt,68*,44*
Cc1cccc(CCNS(=O)(=O)c2ccc3c(c2)CCN3C(=O)CCC(=O)O)c1,-24%[46.1 µM],-3%[46.1 µM],4,-2
Cc1ccc(-c2cc(C(=O)N3CCN(c4ncccn4)CC3)c3ccccc3n2)cc1,?,-8%,53,49*
CCN(CC)c1ccc2c(C)c(Cl)c(=O)oc2c1,?,?,24,10
CCC(C)NS(=O)(=O)c1ccc(S(=O)(=O)N(CC(=O)Nc2ccccc2)CC2CCCO2)cc1 (configuration not stated),?,?,-11,-4
COc1ccc(CNC(=O)c2cc3cccc4c3n2CC(C)S4)cc1OC (configuration not stated),nt,-3%[46.1 µM],nt,nt
O=S(=O)(c1cc(F)ccc1F)N1CCC2(CC1)OCCN2S(=O)(=O)c1cccs1,-5%,9%,nt,nt
O=C(Nc1ccc2c(c1)CCC2)C1COc2ccccc2O1 (configuration not stated),1%,?,40*,58*
N#Cc1ccc(CSc2nnc(-c3ccncc3)o2)cc1,0%[46.1 µM],-25%[46.1 µM],-5,-2
C/C(CCc1ccc2c(c1)OCO2)=N\NC(=O)c1ccccc1Cl,0%,4%,13,24*
SMILES,Marburg entry inh,LASV entry inh,Shiga inhibitor,CHX counter
CC(C)N(C)CCOC(=O)c1ccc2c(c1)OCCO2,8%,2%,47,16*
CC(c1ccon1)N(C)Cc1cn[nH]c1-c1ccc(-c2ccccc2)cc1 (configuration not stated),?,-11%,73*,15
CC1CCCC=CC2CC(OC(=O)CN(C)C)CC2C(O)C=CC(=O)O1 (configuration not stated),?,1.4µM*,nt,nt
CCSc1nn2c(=O)c3ccccc3nc2s1,4%,-11%,85*,48*
CCOc1ccc(OCCCCN2CCCC2)cc1,22%[46.1 µM],15%,33,-2
O=C(Nc1ccc(CN2CCOCC2)cc1)c1ccc(Cl)cc1,nt,nt,36*,33*
CN(C)c1ccc(C(=O)N2CCCC2)cc1,-2%,1%,4,10
CCC1CCC/C1=N\NC(=O)c1ccoc1C (configuration not stated),nt,nt,86*,38*
O=C(O)COc1ccc(/C=N/n2c(COc3ccccc3)nc3ccccc3c2=O)cc1,7%,1%,40,23
Cc1nc(N2CCCC2)c2c(C(=O)Nc3ccc(Br)cc3F)c(C)oc2n1,nt,-1%[46.1 µM],nt,nt
O=C(CSc1nc2ccccc2c(=O)n1Cc1ccco1)NCc1ccccc1,0%,-5%,nt,nt
Nc1ccc2nc(-c3cccc(-c4nc5ccc(N)cc5[nH]4)n3)[nH]c2c1,nt,nt,-5,1
CCCn1cc(NC(=O)c2cc(-c3ccccc3)on2)cn1,?,-10%,68*,35*
COc1ccc(N2CCN(c3oc(COc4ccccc4)nc3C#N)CC2)cc1,-9%,?,34,11
C=CCCC1(CCC)C(=O)C(=C(O)c2ccccc2)C(=O)C(CCC)=C1OC (configuration not stated),-2%[14.2 µM],nt,nt,nt
O=C(COc1ccccc1[N+](=O)[O-])N/N=C/c1cccc(OC(=O)c2ccc3c(c2)OCO3)c1,?,28%,95*,93*
CC(=O)NC1C(=O)Nc2c1cccc2C(F)(F)F (configuration not stated),10%[46.1 µM],2%,19,-2
Cc1ccc(NC(=O)c2ccccc2NS(=O)(=O)c2ccc(Cl)s2)cc1,10µM*,?,17,9
O=C(NCC1CCCN1S(=O)(=O)c1cccs1)c1cccc(Cl)c1 (configuration not stated),-17%[46.1 µM],3%,nt,nt
COc1ccccc1NC(=O)Nc1ccc(-n2ccc(C(F)(F)F)n2)cc1,?,?,123*,42*
Cc1ccc(COc2ccccc2C(=S)N2CCCC2)cc1,-23%[46.1 µM],4%,20,17*
COc1ccc(-c2cnnc(N/N=C/c3ccc(O)c(O)c3)n2)cc1,?,4.6µM*,32,30*
CCc1ccc(C(=O)Cn2ccsc2=N)cc1,?,?,91*,54*
CCCCCOc1ccc(CSC(=N)N)cc1[N+](=O)[O-],?,?,1,11
CCOc1ccc(N=CC2=C(O)CC(C)(C)CC2=O)cc1,3%,10%,189*,-3
SMILES,Marburg entry inh,LASV entry inh,Shiga inhibitor,CHX counter
Cn1cnnc1SCC(=O)Nc1ccc2nc(SCc3cccc4ccccc34)sc2c1,?,0%,-9,-4
CC(C)(C)OC(=O)N/N=C/c1ccc(N2CCOCC2)s1,11%,1.8µM*,89*,55*
O=C(c1ccco1)N1CCN(Cc2cccc(F)c2)CC1,1%[46.1 µM],1%,21,11
CCN(CC)C(=O)CSc1nc2ccc(NC(=O)CSc3nccn3C)cc2s1,?,-1%,32,14*
N#Cc1ccsc1NC(=O)COC(=O)c1ccc2ccccc2c1,-8%,15%,+,54*
Cc1nc(-c2ccc(S(=O)(=O)NCc3ccccn3)s2)cs1,nt,nt,14,7
CCOc1cc(/C=N/NC(=O)N/N=C/c2ccc(O)c(OCC)c2)ccc1O,7.1µM*,?,nt,nt
Cc1ccc(Cl)cc1NC(=O)c1cc(S(=O)(=O)N2CCOCC2)cn1C,nt,-3%[46.1 µM],11,3
N#C/C(=N\Nc1ccc([N+](=O)[O-])cc1)C(N)=S,?,?,88*,41*
CCCN1C(=O)/C(=C\C=C2/Sc3ccccc3N2CC)SC1=S,nt,nt,-12,-3
Cc1cc(OCCCn2ccnc2)ccc1C(C)C,1%,14%,17,10
CCOc1ccccc1N(C(C)=O)S(=O)(=O)c1ccc(Cl)cc1,3%[46.1 µM],1%,-8,0
Cc1ccc(NC(=O)CN2CCC(NC(=O)c3ccccc3F)CC2)cc1C,nt,nt,-10,-1

# High-throughput results from PubChem.
